Screening data from PubChem.
GALK inh = qHTS Assay for Inhibitors of Human Galactokinase (GALK): NCGC Sytravon Library Screen | P51570 | recombinant GALK, Kinase-Glo ATP luminescence, 1 h | Potency, µM (titrated, usually from 57.5 µM), for the others: at the highest dose activity, negative = inhibition, hits mostly inhibitors | 44,000 tested, under 10 active | AID 1347072, 2019;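 further: plate controls were full GALK reaction for no effect and reaction lacking GALK for full effect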
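Luminescent ATP-depletion readout (Kinase-Glo Plus, 10 min) after 1 h RT reaction of 5 nM GALK, 35 uM ATP, 100 uM galactose, pH 8.0 HEPES buffer. Decreased kinase activity scored as inhibition.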
GALC G270D up = A Novel Cell-Based Assay to Identify Small Molecules for B -Galactocerebrosidase | P54803 | 145M-Twi-hGALC-G270D cells (Twitcher mouse brain line with human GALC G270D), HMU-beta-Gal fluorescence, 48 h | Potency, µM (top dose mostly 57.5 µM), hits mostly activators | actives 0.1% (n = 45,000) | AID 1159614, 2016; further: potency means the concentration at half of the fitted maximal effect; 0% is about no effect; nearly all actives have a fitted effect of over 65% in size
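Brain-derived Twitcher mouse 145M-Twi cells stably expressing human GALC-G270D or wild-type GALC, treated live, then residual GALC activity read by fluorescence of HMU-b-Gal substrate (0.1 mM final) in citrate-phosphate buffer pH 5.2 with sodium taurocholate. Signal increase indicates enhancement.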
B2AR arrestin ag = qHTS assay of beta-arrestin-biased ligands of beta2-adrenergic receptor: NCGC Sytravon Library Screen; Beta-2 adrenergic receptor (Homo sapiens), P07550; HTLA Tango cells, beta-arrestin recruitment, luciferase luminescence, 18 h; Potency, µM (highest dose often 46.1 µM), most hits filed as activators; 44,000 tested, under 10 active; AID 1347077, 2019;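 further: potency means the concentration at half of the fitted maximal effect; 0% = DMSO and full agonism = EC100 isoproterenol or metaproterenol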
Target sequence (P07550 whole entry, looked up): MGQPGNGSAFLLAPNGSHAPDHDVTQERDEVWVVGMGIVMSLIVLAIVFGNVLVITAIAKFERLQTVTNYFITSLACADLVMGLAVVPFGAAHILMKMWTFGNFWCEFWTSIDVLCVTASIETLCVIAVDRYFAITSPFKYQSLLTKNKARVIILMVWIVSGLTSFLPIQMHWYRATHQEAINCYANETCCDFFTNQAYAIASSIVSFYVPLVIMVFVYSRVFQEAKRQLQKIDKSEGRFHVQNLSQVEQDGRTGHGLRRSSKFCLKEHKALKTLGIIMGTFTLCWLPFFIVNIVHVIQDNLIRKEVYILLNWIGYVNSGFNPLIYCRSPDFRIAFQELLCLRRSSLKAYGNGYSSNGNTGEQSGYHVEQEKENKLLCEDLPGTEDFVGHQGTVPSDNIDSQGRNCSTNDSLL
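First, Tango cells carrying beta2-AR and beta-arrestin fusions received compound up to 46 microM. After 18 hr at 37 degrees C, luciferase substrate was added for 15 minutes, then luminescence gave %Activity for curve fitting.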
PTAP-TSG101 blk = qHTS Validation Assay for Inhibitors of HIV-1 Budding by Blocking the Interaction of PTAP/TSG101: Sytravon Library Screen; Tumor susceptibility gene 101 protein (Homo sapiens), Q99816; Fluorescence polarization, FITC-PTAP peptide/Tsg101, 20 min; Potency, µM (titrated, usually from 115 µM), usual class: inhibitors; 44,000 tested, under 10 active; AID 1347069, 2019; further: potency means the concentration at half of the fitted maximal effect; 0% is about no effect
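qHTS FP binding, 20 min r.t.: 10 uM Tsg101 domain + 50 nM FITC-PTAP peptide, pH 7.5 HEPES buffer with TCEP and EDTA.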
GPR32 ag = qHTS for Agonists of Human Resolvin D1 Receptor DRV1. Probable G-protein coupled receptor 32 (Homo sapiens), O75388. CHO-K1 GPR32 beta-arrestin PathHunter luminescence, 90 min; zero percent set by DMSO-only wells. activation, % at 76.9 µM. actives 2.5% (n = 48,000). AID 1346428, 2018;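 active means activation of at least 60% and not above a set upper limit, about 1 call in 100 departs from these limits; inconclusive means activation of 40% to 60%, or above that upper limit; inactive means activation under 40%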; further: 0% is about no effect
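Engineered CHO-K1 line co-expressing GPR32-ProLink and EA-beta-arrestin. Compound treatment lasted 90 min at 37 °C. Luminescence was recorded after 1 h with substrate at ambient temperature, relative to DMSO basal wells.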
* marks the source's active call; other numbers are inactive results; i = inactive; u = inconclusive; x = no result given; ! = a repeat was not active. In the library only some 2.6% were active in any assay of this set; here they are far more common. Unless noted, the call rests on the fitted dose curve; in most records, active means well fitted curve in the direction sought with a large enough effect; inconclusive means small, poorly fitted or top-dose-only effect, or another doubt; inactive means no such curve, though single readings can be large; an effect the other way counts as inactive or inconclusive.

SMILES | GALK inh | GALC G270D up | B2AR arrestin ag | PTAP-TSG101 blk | GPR32 ag
CCOc1ccccc1NC(=O)c1c(NC(=O)c2ccccc2)sc2c1CCCC2 | -14.7% | i | i | i | 66.3*
COC(=O)c1cc(Cl)ccc1OC | x | i | x | x | -10.4
COc1ccccc1N1CCN(C(=O)Cn2c(=O)nc(-c3ccccc3)c3cc(Cl)ccc32)CC1 | -2.5% | i | i | i | -6.9
CCOc1ccc(CNC(=O)CCn2cccn2)cc1OC | -1.0% | i | i | i | 2.2
Cn1cc[nH]c1=S | x | i | x | x | 65.4*
Cc1cc(NS(=O)(=O)c2ccc(NC(=O)COc3cc(C)c(Br)cc3C(C)C)cc2)no1 | 0.4% | i | i | i | 107.3*
Cc1cccc(Cn2c(CNS(=O)(=O)c3ccc(C(C)C)cc3)nc3cccnc32)c1 | -1.5% | i | i | i | -26.3
Cc1ccc(NS(=O)(=O)c2ccc3[nH]c4c(c3c2)CCCCCC4)cc1C | -0.5% | i | i | i | -1.6
CCN(Cc1ccccc1)C(=O)c1cc(-c2ccccc2)n[nH]1 | 2.7% | i | i | i | u
CCN(CC)c1ccc(NS(=O)(=O)c2ccc(-c3coc(C)n3)cc2)c(C)c1 | -0.1% | i | i | i | 68.4*
Cc1c(-c2ccccc2)c(=O)oc2c(CN3CCN(C)CC3)c(O)ccc12 | 1.1% | 4.47µM* | i | i | 12.7
Cc1cccc(N(CC(=O)NCCSCc2ccc(Cl)cc2)S(C)(=O)=O)c1C | 3.5% | i | i | i | u
CCOc1ccc(-c2ncnn2-c2sc3c(c2C#N)CCCCC3)cc1 | 0.0% | i | i | i | 101.5*
O=C(c1ccccc1Cl)N1CCC(c2nc3ccccc3s2)CC1 | -13.9% | i | i | i | 77.9*
Cc1cccc(CCNc2ncnc3onc(-c4ccc(Cl)cc4)c23)c1 | 0.2% | i | i | i | 11.2
Cc1cccn2c(=O)c3cc(C(=O)NCc4ccccc4)c(=N)n(CCOCCO)c3nc12 | 6.1% | 10µM* | i | i | 3.9
CN(C)[C@@H]1C(=O)C(C(=O)NCN2CCCC2)=C(O)[C@@]2(O)C(=O)C3=C(O)c4c(O)cccc4[C@@](C)(O)C3C[C@@H]12 (stereo partly specified) | x | i | x | x | -6.2
Cc1ccc(Cl)cc1NC(=O)COC(=O)CC(C)(C)CC1=NS(=O)(=O)c2ccccc2N1 | 0.6% | i | i | i | u
CCCCC(O)/C=C(C)/C=C/C=C/C(=O)N1CCCC1=O (stereo unspecified) | x | i | x | x | -17.1
Cc1cc(C)cc(NS(=O)(=O)c2ccc3[nH]cc(C(=O)NCc4ccccc4Cl)c(=O)c3c2)c1 | 0.5% | i | i | i | -13.2
CCN(CC)C(=S)SSC(=S)N(CC)CC | x | i | x | x | 92.5*!
Cc1ccc(CS(=O)(=O)c2ncc(Cl)c(C(=O)Nc3nc4ccc(C)cc4s3)n2)cc1 | 0.9% | i | i | i | 70.2*
COc1ccc(CN2C(=O)C(NC(=O)c3ccccc3C)(C(F)(F)F)N=C2c2ccccc2)cc1 (stereo unspecified) | 5.9% | i | i | i | -7.1
COc1cccc(NS(=O)(=O)c2ccc3c(c2)n(C)c(=O)n3C)c1 | 7.9% | i | i | i | 85.9*
COc1ccccc1CNC(=O)Cn1c(-c2cccs2)cc2cc(F)ccc21 | 1.1% | i | i | i | 102.7*
SMILES | GALK inh | GALC G270D up | B2AR arrestin ag | PTAP-TSG101 blk | GPR32 ag
CC(=O)OC[C@H]1O[C@@H](OC(C)=O)[C@H](OC(C)=O)[C@@H]1OC(C)=O | x | i | x | x | 40.8
CCn1ccc2c(OCC(=O)NCc3ccccc3)cccc2c1=O | -2.6% | i | i | i | 21.8
CCN(CC)CCNC(=O)c1ccc(-c2nc(CN3CCc4ccccc43)c(C)o2)cc1 | 3.2% | i | i | i | 97.3*
CCN(c1cccc(C)c1)S(=O)(=O)c1nnc(NC(=O)c2cccs2)s1 | 2.1% | i | i | i | 61.8*
CC(=O)c1cccc(NC(=O)c2nc3ccccc3n(C)c2=O)c1 | 5.8% | i | i | i | 62.1*
COc1ccc(CNC(=O)c2cccn2-c2nnc(N3CCCC3)s2)c(OC)c1 | 2.8% | i | i | i | 27.0
Cc1cc(C)c(S(=O)(=O)Nc2ccc3oc(C)c(C(=O)OC(C)C)c3c2)cc1C | -12.2% | i | i | i | 26.9
COc1cc(C(=O)NC2CC(=O)N(c3cccc(F)c3)C2)cc(OC)c1OC (stereo unspecified) | -4.1% | i | i | i | -8.0
CCCCCCCCCCCCCCCCCCNC(=O)OC1CCN(C(=O)OC[C@H](COC(=O)N(Cc2cccc[n+]2CC)C(=O)c2ccccc2OC)OC)CC1 | x | i | x | x | 30.3
CN1CCN(CCCN2c3ccccc3Sc3ccc(C(F)(F)F)cc32)CC1 | x | i | x | x | 63.7*!
CCn1nnc2cc(C(=O)Nc3cccc(Cl)c3)ccc21 | -2.6% | i | i | i | -6.7
COc1cccc(Cc2nc3ccccc3nc2SCC(=O)NCCc2ccccc2)c1 | -10.9% | i | i | i | -4.1
CCCNC(=O)C1CCN(Cc2cc3ccccc3n2Cc2ccccc2)CC1 | 3.4% | i | i | i | -12.7
CC(C)c1ccc(NC(=O)CCNS(=O)(=O)c2ccc3c(c2)CCCC(=O)N3)cc1 | 4.9% | i | i | i | 2.6
COCCCn1c(-c2ccc(S(=O)(=O)N3CCOCC3)cc2)csc1=Nc1ccccc1 | 0.4% | i | i | i | -49.9
CCOC(=O)CSc1nc2ccc(NC(=O)c3ccccc3F)cc2s1 | 3.6% | i | i | i | 106.7*
Cc1ccc(S(=O)(=O)NCCc2csc3nc(-c4ccccc4C)nn23)cc1 | -1.0% | i | i | i | 79.7*
COc1ccc(C2C(=O)N(C3CCCCCC3)CC(=O)N2Cc2ccc(C)cc2)cc1 (stereo unspecified) | 1.5% | x | i | i | -17.9
Cc1cc(C)c(S(=O)(=O)NCCc2sc(-c3cccnc3)nc2C)c(C)c1 | 1.7% | i | i | i | 68.7*
COc1cccc(NC(=O)/C(C#N)=C/c2ccc(-c3ccc(C)cc3)o2)c1 | 2.2% | i | i | 39.8µM* | -24.9
CC1c2ccccc2CN1NC(=O)c1ccc(Cl)c(S(N)(=O)=O)c1 (stereo unspecified) | x | i | x | x | -21.6
